Measured values: PubChem BioAssay (NCATS)
Records with an inconclusive call do not appear. Entries that show only a call come without a potency. The source made the active and inactive calls. Calls come from the whole dose curve; as a rule, active = well fitted curve in the direction sought with a large enough effect; inconclusive = small, poorly fitted or top-dose-only effect, or another doubt; inactive = no such curve, though single readings can be large; an effect the other way counts as inactive or inconclusive.

How the values were obtained:
MCC-26 = assay: qHTS assay to identify novel small-molecules to repurpose for Merkel cell carcinoma treatment (AID 1296009); details: MCC and control cell lines, CellTiter-Glo viability, 72 h; series mostly up to 46 µM; note: nearly all actives have a fitted effect of over 60% in size; note: potency is the fitted concentration of half-maximal effect
Procedure, shortened: (§1)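 CellTiter-Glo luminescence after 72 hr compound exposure at 37 degree celsius gave cell viability. Libraries NPC and MIPE were run as 8- and 11-point dose responses; RLUs normalized to DMSO (negative) and no-cell (cytotoxicity) controls.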

MKL-1 = assay: as above; details: MCC and control cell lines, CellTiter-Glo viability, 72 h; series mostly up to 46 µM
Procedure, shortened: as §1

MKL-2 = assay: as above; details: MCC and control cell lines, CellTiter-Glo viability, 72 h; series mostly up to 46 µM
Procedure, shortened: as §1

UISO = assay: as above; details: MCC and control cell lines, CellTiter-Glo viability, 72 h; series mostly up to 46 µM
Procedure, shortened: as §1

WaGa = assay: as above; details: MCC and control cell lines, CellTiter-Glo viability, 72 h; series mostly up to 46 µM
Procedure, shortened: as §1

C33A = assay: Primary qHTS to identify gynecologic anti-cancer compounds using libraries of approved drugs and bioactive compounds (AID 1345084); details: Gynecologic cancer cell panel viability, ATPlite luminescence, 48 h; series mostly up to 57.5 µM; note: nearly all actives have a fitted effect of over 55% in size
Procedure, shortened: (§2)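 Luminescence from the ATPlite ATP-monitoring reagent indicates viable cell number; lower signal means cytotoxicity. Cells received compound 16 h after seeding and were exposed for 48 h across five concentrations.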

CASKI = assay: as above; details: Gynecologic cancer cell panel viability, ATPlite luminescence, 48 h; series mostly up to 57.5 µM
Procedure, shortened: as §2

HeLa = assay: as above; details: Gynecologic cancer cell panel viability, ATPlite luminescence, 48 h; series mostly up to 57.5 µM
Procedure, shortened: as §2

SMILES | Potency (MCC-26) | Potency (MKL-1) | Potency (MKL-2) | Potency (UISO) | Potency (WaGa) | Potency (C33A) | Potency (CASKI) | Potency (HeLa)
O=C(CN1C(=O)C2(CCCC2)NC[C@H]1c1cc(F)cc(F)c1)Nc1ccc2c(c1)C[C@@]1(C2)C(=O)Nc2ncccc21 | inactive | inactive | inactive | inactive | inactive | – | – | –
COc1cc(C(C)C)c(Oc2cnc(NC(CO)CO)nc2N)cc1I | inactive | inactive | inactive | inactive | inactive | – | – | –
C[C@H]1O[C@H](O[C@H]2[C@H](O)[C@@H](O)[C@@H](O[C@H]3[C@H](O)[C@@H](O)C(O)O[C@H]3CO)O[C@H]2CO)[C@H](O)[C@@H](O)[C@H]1N[C@H]1C=C(CO)[C@@H](O)[C@H](O)[C@@H]1O (stereo partly specified) | inactive | inactive | inactive | inactive | inactive | – | – | –
CC(=O)O[C@H]1C[C@@H]2CC[C@H]3[C@H]4C[C@H]([N+]5(C)CCCCC5)[C@@H](OC(C)=O)[C@@]4(C)CC[C@@H]3[C@@]2(C)C[C@H]1[N+]1(C)CCCCC1 | inactive | inactive | inactive | inactive | inactive | – | – | –
CC(Oc1ccc(O)cc1)(P(=O)(O)O)P(=O)(O)O | inactive | inactive | inactive | inactive | inactive | – | – | –
c1coc(CNc2ncnc3nc[nH]c23)c1 | inactive | inactive | inactive | inactive | inactive | – | – | –
CC(C)(C)[N+]([O-])=Cc1ccc(S(=O)(=O)O)cc1S(=O)(=O)O | inactive | inactive | inactive | inactive | inactive | – | – | –
CCCNS(=O)(=O)Nc1ncnc(OCCOc2ncc(Br)cn2)c1-c1ccc(Br)cc1 | inactive | inactive | inactive | inactive | inactive | – | – | –
N#CNC(=NCCCCCCOc1ccc(Cl)cc1)Nc1ccncc1 | 0.0148 µM (active) | 0.0012 µM (active) | inactive | 0.0059 µM (active) | 0.0033 µM (active) | – | – | –
C[C@@H](Cc1cc2c(c(C(N)=O)c1)N(CCCO)CC2)NCCOc1ccccc1OCC(F)(F)F | inactive | inactive | inactive | inactive | inactive | – | – | –
C=C[C@@H]1CN2CCC1C[C@H]2[C@H](O)c1ccnc2ccc(OC)cc12 (stereo partly specified) | inactive | inactive | inactive | inactive | inactive | – | – | –
C[C@](Cc1c[nH]c2ccccc12)(NC(=O)OC1C2CC3CC(C2)CC1C3)C(=O)NC[C@H](NC(=O)CCC(=O)O)c1ccccc1 (stereo partly specified) | inactive | inactive | inactive | inactive | inactive | – | – | –
CC(=O)N[C@H]1[C@@H]([C@H](O)[C@H](O)CO)OC(C(=O)O)=C[C@@H]1N=C(N)N | inactive | inactive | inactive | inactive | inactive | – | – | –
O=C(O)C=Cc1ccc(Cn2ccnc2)cc1 | inactive | inactive | inactive | inactive | inactive | – | – | –
CN[C@H]1[C@@H](O)[C@@H]2O[C@@H]3O[C@H](C)CC(=O)[C@]3(O)O[C@@H]2[C@@H](NC)[C@H]1O | inactive | 0.166 µM (active) | 2.96 µM (active) | 3.72 µM (active) | 0.296 µM (active) | – | – | –
Cc1onc(-c2ccccc2)c1C(=O)N[C@@H]1C(=O)N2[C@@H](C(=O)O)C(C)(C)S[C@@H]12 | inactive | inactive | – | inactive | inactive | – | – | –
CN1CCCN(C(=O)c2cccc(-c3ccc(C=C4C(=O)Nc5ccc(Cl)cc54)o3)c2)CC1 | inactive | 5.26 µM (active) | 16.6 µM (active) | – | 16.6 µM (active) | – | – | –
Cn1cnc2c(F)c(Nc3ccc(Br)cc3F)c(C(=O)NOCCO)cc21 | inactive | inactive | inactive | inactive | inactive | inactive | inactive | inactive
NC[C@H]1O[C@H](O[C@H]2[C@@H](O)[C@@H](O[C@H]3O[C@H](CO)[C@@H](O)[C@H](N)[C@@H]3O)[C@H](N)C[C@@H]2N)[C@H](N)C[C@H]1O | inactive | inactive | inactive | inactive | inactive | – | – | –
CC(=O)[C@]1(O)Cc2c(O)c3c(c(O)c2[C@@H](O[C@H]2C[C@H](N)[C@@H](O)[C@H](C)O2)C1)C(=O)c1ccccc1C3=O | 1.32 µM (active) | 0.148 µM (active) | 0.105 µM (active) | 0.59 µM (active) | 0.0833 µM (active) | – | – | –
